Experimental data taken from ChEMBL document CHEMBL4888484, “Replenishing the malaria drug discovery pipeline: Screening and hit evaluation of the MMV Hit Generation Library 1 (HGL1) against asexual blood stage Plasmodium falciparum ,using a nano luciferase reporter read-out” (2022).
Among all 4,800 compounds or so, about 410 (8.5%) showed an effect of 50% or more. This is one part of a sample in which strong results are shown more often than they occur.

Each compound was assayed on Plasmodium falciparum (assay: Confirmatory screen in NF54 pLDH assay, in single point, at 2uM, 72h). Settings: timepoint 72 hour.
Format: functional, Erythrocyte

| Compound | % Inhibition [%] |
| --- | --- |
| CCCN1C(=O)c2ccccc2N2C(=O)CC[C@@]12C(=O)Nc1ccccc1 | 97 |
| CCOc1cc(CNc2cccc3ccccc23)cc(Br)c1OCC(=O)NC(C)(C)C | 91 |
| COc1ccc(CC(=O)N2CCN(c3cnn4cnnc4c3)CC2)cc1 | 6 |
| O=C1OC2(c3ccccc31)C(c1ccccc1)CC(=O)N2Cc1ccccc1 (centres undefined) | -21 |
| COc1cccc(S(=O)(=O)N(C)[C@H]2CCc3n[nH]c(=O)n3CC2)c1 | 1 |
| COc1ccc(C2=NC3(CCN(Cc4ccccc4)CC3)N[C@H](c3cc(Cl)ccc3O)C2)cc1 | 9 |
| O=C(Cc1nnc2ccc(C(=O)Nc3ccccc3)cn12)Nc1ccc(F)cc1 | 8 |
| C[C@@H](C(=O)Nc1cccc2ccccc12)N1CCCCC1 | 7 |
| O=c1ccn2c(n1)O[C@H]1[C@H](OC3CCCCO3)[C@@H](COC3CCCCO3)O[C@H]12 (some centres undefined) | -17 |
| CNC(=O)CNC(=O)c1cccc(Cl)c1 | 12 |
| CC[C@H](O)CN1CCC(Nc2ncnc3cc(Cl)ccc23)CC1 | 75 |
| c1cn(C[C@@H]2CCCN2c2nc(C3CCCC3)ns2)nn1 | -8 |
| COc1ccccc1-n1c(=O)n(C2CCCC2)c(=O)c2c1ncn2Cc1ccccc1Cl | 34 |
| Cc1cnn(CC(=O)N2CCC[C@@H]2CCc2ncc(C)n2CC2CC2)c1 | -20 |
| CCN(CC)c1nc(-c2ccccc2)c(C#N)c(N)c1C#N | 12 |
| CNc1nc(N2C[C@H](C)[C@@](O)(C3CC3)C2)nc2c1CCC2 | 1 |
| Cc1ccc2nc3c(c(N)c2c1)CCCCN3C | -20 |
| CN(C)CCCNCc1ccccc1F | 10 |
| N#Cc1cc(N2CCc3ccccc3C2)nc2ccccc12 | 8 |
| COc1ccc(-c2cc3n(n2)C[C@@](C)(C(=O)NCc2ccccc2)N(Cc2ccc4c(c2)OCO4)C3=O)cc1 | 39 |
| CN1C(=O)[C@H](O)N(c2cccc3ccccc23)C1=O | 9 |
| O=C(NCc1cccc(F)c1)[C@H]1CCCN(c2nc3ccccc3n(Cc3ccccc3)c2=O)C1 | 5 |
| O=C(c1csc(C(=O)N2CCCC2)n1)N1CCN(Cc2ccccc2)CC1 | -4 |
| Cc1cc(C)cc(-c2cc3nc(C)cc(N4CCC(C(=O)Nc5ccc(C)c(Cl)c5)CC4)n3n2)c1 | -12 |
| CCCN(CC(=O)N(Cc1ccccc1)Cc1ccc(C)o1)C(=O)c1ccco1 | -5 |
| CCN1C(=O)CCN(C(=O)c2ccnn2C)CC12CCOCC2 | 3 |

| Compound | % Inhibition [%] |
| --- | --- |
| Cc1ccc(CN2CCN(C[C@@H](O)Cn3c4ccccc4n4c(=O)cc(C)c(C#N)c34)CC2)c(C)c1 | 96 |
| Nc1nc(C2CC(N)C2)cc(N2CCC(Oc3ccccc3Cl)CC2)n1 (centres undefined) | 65 |
| CC12CN(S(=O)(=O)c3ccc4c(c3)OCCO4)C3(C(=O)OCc4ccccc4)CC1CCC23C (centres undefined) | 64 |
| Cc1cc(CCC(=O)Nc2nnn[nH]2)ccc1Br | 10 |
| O=C1C[C@@H](C(=O)N2CCC3(CCCCC3)C2)CCN1 | 10 |
| Cc1ccc(C)c(N2CCN(c3ncc4c(=O)n(-c5ccc6c(c5)OCO6)c(=O)[nH]c4n3)CC2)c1 | 3 |
| CN1CCN([C@H]2CCN(c3ccnc4ccc(Cl)cc34)C[C@H]2CCCO)CC1 | 60 |
| N#Cc1cccc(-c2c[nH]c(CNc3nc4cc(C(F)(F)F)ccc4s3)n2)c1 | 7 |
| N#CC1(c2ccccc2)c2ccccc2C(=O)c2ccccc21 | -4 |
| O=C(CN1C(=O)COc2cc(Br)ccc21)Nc1cccc2ccccc12 | 9 |
| Cc1cc2nnc(-c3nc4ccccc4[nH]3)c(N)n2n1 | -2 |
| O=C(Nc1ccccc1-c1nnc[nH]1)c1ccc(F)c(Cl)c1 | 2 |
| Oc1nccc(C(F)(F)C(F)(F)F)n1 | -3 |
| O=C(CN1CCC(c2ccc(F)c(F)c2)CC1)NCc1cccnc1 | -8 |
| O=C(NCC1CC12CCc1ccccc12)NC1CC2CCC1O2 (centres undefined) | 1 |
| CCC(=O)N(CCN(C)C)Cc1c(-c2ccccc2)noc1N1CCCCC1 | 13 |
| CNC(=O)C(=O)Nc1ccccc1C(F)(F)F | 9 |
| CCOC(=O)c1cn(CC)c2cc(NC3CCCCC3)c(F)cc2c1=O | 69 |
| COc1cc(OC)cc(C2(O)CCN(C(=O)CCc3ccccc3F)CC2)c1 | -20 |
| O=C(CCOCC(F)(F)F)Nc1ccc2c(c1)C(=O)NC2 | -5 |
| CCn1nccc1C(=O)N1CC[C@H](CC(=O)NCc2ccncc2)C1 | 6 |
| Cc1nn(C)c(C)c1CNc1ccc2c(c1)CCC(=O)N2 | -13 |
| O=C(N[C@@H](Cn1nccn1)c1ccccc1)c1cc(Br)ccc1Cl | 75 |
| CN1CCN(c2nc(O)c3c(n2)NC(=O)C[C@H]3c2c(F)cccc2F)CC1 | 0 |
| Cc1cc(Br)cc(N[C@H](c2cccnc2)c2ncc[nH]2)c1 | 6 |
| CC(C)(C)OC(=O)N1CC(NC(=O)C2CC2c2ccccc2C(F)(F)F)C1 (centres undefined) | -16 |

| Compound | % Inhibition [%] |
| --- | --- |
| CCc1cc(C(=O)N2CCCCCC2)c2c(C3CC3)nn(-c3ccc(F)cc3)c2n1 | 5 |
| O=S(=O)(c1ccc(Cl)cc1)N1CCC(c2cc(-c3cccc(C(F)(F)F)c3)[nH]n2)CC1 | 0 |
| CC1CCN(Cc2ccc(CNCc3c[nH]nc3-c3ccc(F)cc3)cc2)CC1 | 50 |
| COc1ccc(CNCc2ccc(C)cc2)cc1Cn1ccnc1 | 69 |
| CN1N=C(C(=O)NC2CCC3CCCCC3C2)CCC1=O (centres undefined) | -20 |
| Cc1cccc(C(=O)Nc2nc3cc4sc(NC(=O)c5cccc(C)c5)nc4cc3s2)c1 | -8 |
| Cc1ccc(S(=O)(=O)Cc2nc3cc(C)c(C)cc3[nH]c2=O)cc1 | 2 |
| CC(C(=O)N1CCCC1c1cccs1)N(C)Cc1ncnn1C (centres undefined) | 4 |
| CCCn1nc(-n2cnnc2)c(NS(=O)(=O)c2ccc(Br)cc2)c1C | 11 |
| COCc1cc2nn(CC(=O)Nc3ccc4c(c3)OCO4)c(=O)n2c(-c2ccccc2)n1 | 12 |
| Cc1ccnc(Nc2ccc(N3CCNCC3)nn2)c1 | 65 |
| c1ccc(Oc2ccc(-c3csc4nc5ccccc5n34)cc2)cc1 | 5 |
| O=C(COc1ccccc1)Nc1ccc2c(c1)C(O)=Nc1cccnc1O2 | 64 |
| CCOc1ccc(-c2cc3c(=O)n(CCC(=O)N4CCCC4)ccn3n2)cc1 | 7 |
| O=C(C[C@H]1CCN(C(=O)Nc2ccc3c(c2)OCCO3)C1)NCc1ccncc1 | 7 |
| COc1cc(CNCCN2CCOCC2)ccc1OCc1ccc(C)cc1 | 10 |
| O=C(Nc1ccc(N2CCCC2)c(F)c1)C(=O)Nc1ccon1 | -13 |
| C[C@@H](CNc1ncc(C(=O)N2CCOCC2)cc1Cl)c1nncn1C | -9 |
| C=Cn1cc[n+](CC(=O)c2ccc(-c3ccccc3)cc2)c1 | 51 |
| CCCN1CCN(CCCNC(=O)c2ccc(Cl)c(-n3c(C)nc4cccnc43)c2)CC1 | 13 |
| COc1cc(=O)c(C(=O)NCCN2CCCCC2)nn1-c1ccc(F)cc1 | 0 |
| O=S(=O)(c1ccccc1)N1CCN(S(=O)(=O)c2ccc(Cl)cc2)C1 | 11 |
| O=C(N[C@H]1CCCc2occc21)c1ccco1 | 7 |
| NC(=O)c1ccc(C(F)(F)F)n(C[C@H](O)c2cc(Cl)ccc2Cl)c1=O | 60 |
| CN(C(=O)c1n[nH]c2c1CCC2)[C@H]1CCCc2c1cnn2C | -4 |
| COc1ccc(C2=CN(CC(=O)c3ccc(Cl)cc3)C3=CCCCCN23)cc1 | 41 |

| Compound | % Inhibition [%] |
| --- | --- |
| COc1cc(C(=O)NC2CCCCC2)cc2occc12 | 0 |
| CC(C)CC[C@@H](CCNC1CCN(C)CC1)c1ccc(Cl)cc1 | 83 |
| Cn1ncn(CC(=O)c2cccc(Cl)c2Cl)c1=O | -14 |
| CCc1nc(C(=O)N2C[C@@H]3CCCN(C(=O)c4coc(CC)n4)[C@@H]3C2)co1 | 0 |
| CCC(=O)OC1(C#CCOc2ccc(OC)cc2)CCN(C)CC1 | 9 |
| Fc1ccccc1N1CCN(c2c3c(nc4nc(Cc5ccc(Cl)cc5)nn24)CCCC3)CC1 | 7 |
| COc1ccc(-[n+]2c(-c3ccccc3)cn3c2CCC3)cc1 | 59 |
| CN1CCN(c2nc(O)c3c(n2)NC(=O)C[C@H]3c2c(F)cccc2Cl)CC1 | -6 |
| O=S(=O)(c1cccc(F)c1)c1cnc2c(F)cccc2c1-c1cccc(F)c1 | -3 |
| O=C1CCCN1c1ccc(-c2csc(C3CC3)n2)cc1 | -12 |
| COc1ccccc1C(=O)NC1=NN2C(=NC(c3ccc(Cl)cc3)=C[C@H]2c2ccc(Cl)cc2)N1 | 92 |
| CN(Cc1ccc(F)cn1)c1ccn(C)n1 | 8 |
| CC(C)CCn1nnnc1[C@]1(N(C)C)CCCN(C(=O)c2cccn2C)C1 | -12 |
| CN(C(=O)CN(CCO)c1ccc(Br)cc1)C1CC1 | 2 |
| c1ccc(CCNc2nc(-c3ccccn3)cs2)cc1 | 31 |
| Clc1ccc(Cn2cc(CNCCCn3ccnc3)c3ccccc32)c(Cl)c1 | 100 |
| CC(C)(C)OC(=O)Nc1cccc(N)n1 | 8 |
| CC1C(Cc2ccccc2)CCN1C(=O)c1cnc(C(F)(F)F)nc1 (centres undefined) | 14 |
| Cc1cc(NCc2noc(-c3ccsc3)n2)ccc1C(N)=O | 5 |
| O=C(c1cc2nc(-c3ccc(Cl)c(Cl)c3)cc(C(F)(F)F)n2n1)N1CCN(c2ccccc2)CC1 | -7 |
| Cc1cc[n+]2c(-c3ccccc3)cc(-c3ccccc3)nc2c1 | 50 |
| Cc1cnn(CCCNC(=O)c2ccc3[nH]c4c(c3c2)CCCC4)c1 | 5 |
| Clc1ccc(-c2noc(C3CNC3)n2)cc1 | 15 |
| COCCCn1c(NS(=O)(=O)c2ccc3ccccc3c2)c(S(=O)(=O)c2ccc(C)cc2)c2nc3ccccc3nc21 | 16 |
| Cc1ccc(CNC2CCN(C)CC2)c(OCc2ccco2)c1 | 3 |
| CCC(=O)O[C@@]1(c2ccc(C3CC3)cc2)CCCN(Cc2ccccc2)C1 | -1 |
